Assay results published in PubChem BioAssay (Tox21).
Records with an inconclusive call do not appear. Where a call stands in place of a potency, no number is given. The source holds several records for some structures; these can differ, active in one and inactive in another. Calls of active or inactive are those of the source. Unless noted, calls come from the whole dose curve; as a rule, active = well fitted curve in the direction sought with a large enough effect in the repeat runs; inconclusive = weak or mixed curves; inactive = no such curve, though single readings can be large; an effect the other way counts as inactive or inconclusive.

What was measured:
[1] = qHTS assay to identify small molecule antagonists of the estrogen receptor alpha (ER-alpha) signaling pathway using the BG1 cell line in the presence of 0.1 nM 17-beta-estradiol - cell viability counter screen (AID 1259241); note: nearly all actives have a fitted effect of over 40% in size; note: potency is the fitted concentration of half-maximal effect
How it was run: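 VM7Luc4E2, 4,000 cells/well, phenol red-free medium + 10% charcoal-stripped FBS; 24 hr plating; cpd + 0.1 nM E2 final, 22 hr 37C/5% CO2; CellTiter-Fluor 30 min, fluorescence.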

[2] = qHTS assay to identify small molecule antagonists of the androgen receptor (AR) signaling pathway using the MDA cell line in the presence of 0.5 nM R1881 - cell viability counter screen (AID 1259242); note: nearly all actives have a fitted effect of over 45% in size; note: potency is the fitted concentration of half-maximal effect
How it was run: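 Counter screen for cytotoxicity run in the same wells as the AR antagonist reporter screen: MDA-kb2 cells were treated 16 hr with test compounds and 0.5 nM R1881, then live-cell protease activity was measured by fluorescence.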

[3] = target: Androgen receptor (Homo sapiens) (UniProt P10275); assay: qHTS assay to identify small molecule antagonists of the androgen receptor (AR) signaling pathway using the MDA cell line in the presence of 0.5 nM R1881 (AID 1259243); note: nearly all actives have a fitted effect of over 50% in size; note: potency is the fitted concentration of half-maximal effect
How it was run: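 Luciferase luminescence is the read-out: compounds are tested for suppressing 0.5 nM R1881-driven MMTV reporter activity in MDA-kb2 cells after 16 hr at 37C.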

[4] = target: Estrogen receptor (Homo sapiens) (UniProt P03372); assay: qHTS assay to identify small molecule antagonists of the estrogen receptor alpha (ER-alpha) signaling pathway using the BG1 cell line in the presence of 0.1 nM 17-beta-estradiol (AID 1259244); note: nearly all actives have a fitted effect of over 50% in size; note: potency is the fitted concentration of half-maximal effect
How it was run: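 Cells: VM7Luc4E2, endogenous ER-alpha, 4x ERE-luc stable. Pre-culture 5 d, phenol red-free, charcoal-stripped FBS. Plated 24 h, compound + E2 0.1 nM final, 22 h 37C/5% CO2. Readout ONE-Glo luminescence.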

[5] = qHTS assay to identify small molecule HDAC inhibitors (AID 1259364); note: nearly all actives have a fitted effect of over 45% in size; note: potency is the fitted concentration of half-maximal effect
How it was run: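 Luminescence from a cell-permeant luminogenic class I/II HDAC substrate reports endogenous deacetylase activity in intact HCT-116 cells treated with compounds for 2 h.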

[6] = qHTS assay to identify small molecule HDAC inhibitors - cell viability counter screen (AID 1259365); note: nearly all actives have a fitted effect of over 50% in size; note: potency is the fitted concentration of half-maximal effect
How it was run: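 Luminescence from CellTiter-Glo, developed 30min at room temperature, reports viability of wild-type HCT-116 cells treated 2hr with compounds at 37 C and 5% CO2 after overnight plating.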

[7] = qHTS assay to identify small molecule agonists of the sonic hedgehog signaling (Shh) pathway - cell viability counter screen (AID 1259366); note: nearly all actives have a fitted effect of over 50% in size; note: potency is the fitted concentration of half-maximal effect
How it was run: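 Cytotoxicity counter screen run in the same wells as the Shh reporter assay. NIH/3T3 cells carrying a Gli1 response element–driven luciferase were treated with DMSO-dissolved compounds for 24hr, and live-cell protease activity was measured with CellTiter-Fluor.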

[8] = qHTS assay to identify small molecule antagonists of the sonic hedgehog signaling (Shh) pathway - cell viability counter screen (AID 1259367); note: nearly all actives have a fitted effect of over 55% in size; note: potency is the fitted concentration of half-maximal effect
How it was run: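 NIH/3T3-derived Gli1-Luc reporter cells (2,000 per well) rested 4 hr at 37 C, then received DMSO compounds plus conditioned medium. After 23 hr of treatment, CellTiter-Fluor was added for 1 hr at 37C and fluorescence read.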

[9] = qHTS assay to identify small molecule agonists of the sonic hedgehog signaling (Shh) pathway (AID 1259368; calls by dose curve;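 note: NIH/3T3-derived 3T3Gli1-Luc cells carrying a stable Gli1-driven firefly luciferase reporter; series mostly up to about 92 µM; nearly all actives have a fitted effect of over 15% in size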)
How it was run: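 3T3Gli1-Luc (NIH/3T3 clone, stable Gli1-Luc); 4 hr pre-incubation, then cpd in DMSO 24 hr, 37 C/5% CO2; luciferase reagent 30 min RT; luminescence.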

[10] = qHTS assay to identify small molecule phospholipidosis (PLD) inducers (AID 1259344; active = well fitted curve in the direction sought with a large enough effect; an effect the other way counts as inactive or inconclusive)
How it was run: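 HepG2 cells on collagen I, attached 4 h at 37 C, were co-treated with compound and LipidTOX Red dye for 24 h at 37 C, then fixed with paraformaldehyde plus Hoechst 33342 and imaged by high-content microscopy for phospholipid accumulation.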

Chain of Androgen receptor (Homo sapiens) (P10275 whole entry, looked up): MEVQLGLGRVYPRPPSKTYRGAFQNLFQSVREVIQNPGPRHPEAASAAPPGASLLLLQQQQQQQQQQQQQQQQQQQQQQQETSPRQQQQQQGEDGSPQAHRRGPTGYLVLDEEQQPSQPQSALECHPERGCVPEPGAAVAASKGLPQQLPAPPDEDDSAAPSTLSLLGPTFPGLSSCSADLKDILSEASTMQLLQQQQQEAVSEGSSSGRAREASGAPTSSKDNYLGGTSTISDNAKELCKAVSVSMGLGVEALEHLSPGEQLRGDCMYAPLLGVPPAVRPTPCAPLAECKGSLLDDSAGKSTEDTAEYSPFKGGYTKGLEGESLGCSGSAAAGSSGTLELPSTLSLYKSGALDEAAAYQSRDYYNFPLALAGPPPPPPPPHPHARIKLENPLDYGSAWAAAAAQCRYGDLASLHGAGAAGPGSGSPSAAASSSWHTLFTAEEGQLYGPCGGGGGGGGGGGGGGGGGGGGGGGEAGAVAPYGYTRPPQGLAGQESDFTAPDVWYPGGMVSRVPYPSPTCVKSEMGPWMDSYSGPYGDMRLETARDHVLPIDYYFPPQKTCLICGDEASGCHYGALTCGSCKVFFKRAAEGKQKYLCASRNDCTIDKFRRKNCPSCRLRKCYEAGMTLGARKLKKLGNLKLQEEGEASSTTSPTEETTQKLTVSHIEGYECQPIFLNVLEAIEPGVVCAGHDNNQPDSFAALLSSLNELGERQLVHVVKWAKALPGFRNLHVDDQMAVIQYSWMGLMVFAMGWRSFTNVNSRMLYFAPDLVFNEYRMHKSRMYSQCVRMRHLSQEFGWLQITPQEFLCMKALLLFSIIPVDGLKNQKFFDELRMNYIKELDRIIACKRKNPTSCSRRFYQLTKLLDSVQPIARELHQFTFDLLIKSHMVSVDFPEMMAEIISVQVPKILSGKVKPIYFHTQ
Chain of Estrogen receptor (Homo sapiens) (P03372 whole entry, looked up): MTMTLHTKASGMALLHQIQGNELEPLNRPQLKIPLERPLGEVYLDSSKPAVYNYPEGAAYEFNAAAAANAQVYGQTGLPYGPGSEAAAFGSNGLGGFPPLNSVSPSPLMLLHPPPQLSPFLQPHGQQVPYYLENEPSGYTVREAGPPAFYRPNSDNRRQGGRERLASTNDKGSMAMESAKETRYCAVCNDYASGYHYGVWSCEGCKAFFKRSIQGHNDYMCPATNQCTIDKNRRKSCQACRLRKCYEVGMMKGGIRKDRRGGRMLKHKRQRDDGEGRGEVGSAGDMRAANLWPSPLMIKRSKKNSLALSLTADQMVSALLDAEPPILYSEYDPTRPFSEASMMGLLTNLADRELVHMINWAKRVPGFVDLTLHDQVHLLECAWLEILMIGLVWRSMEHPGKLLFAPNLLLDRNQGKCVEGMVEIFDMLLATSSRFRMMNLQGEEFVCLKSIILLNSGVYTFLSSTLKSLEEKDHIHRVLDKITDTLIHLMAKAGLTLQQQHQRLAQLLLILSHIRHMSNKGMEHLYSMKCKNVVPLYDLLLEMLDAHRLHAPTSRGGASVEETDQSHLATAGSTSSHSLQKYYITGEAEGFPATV

SMILES	Potency [1]	Potency [2]	Potency [3]	Potency [4]	Potency [5]	Potency [6]	Potency [7]	Potency [8]	Potency [9]	outcome [10]	PLD induction [10]
O=C(NC(=O)c1c(F)cccc1F)Nc1cc(Cl)c(Oc2ncc(C(F)(F)F)cc2Cl)c(Cl)c1	inactive	inactive	26.1 µM (active)	29.3 µM (active)	inactive	inactive	inactive				
COP(=O)(OC)O/C(=C/Cl)c1cc(Cl)c(Cl)cc1Cl	inactive	inactive	45.7 µM (active)		inactive	inactive	inactive	inactive	inactive		
II	inactive	inactive	inactive			inactive	inactive				
NCCCNCCCN	inactive	inactive	inactive		inactive	inactive	inactive		inactive		
CCCCCC[N+](=O)[O-]	inactive	inactive	inactive		inactive	inactive	inactive	inactive	inactive		
CCCCCCCCCCOC(=O)c1ccccc1C(=O)OCCCCCCCCCC	inactive	inactive	inactive	inactive	inactive	inactive	inactive	inactive			
ClCc1cccc(Cl)c1	inactive	inactive	inactive	inactive	inactive	inactive	inactive	inactive	inactive		
CCO[C@H]1O[C@@H]2OC3(C)CC[C@H]4[C@H](C)CC[C@@H]([C@H]1C)[C@@]24OO3	inactive	inactive	10.6 µM (active)	inactive	inactive	inactive	inactive	inactive	inactive		
O=S1(=O)OC(c2cc(Br)c(O)c(Br)c2)(c2cc(Br)c(O)c(Br)c2)c2ccccc21	14.1 µM (active)	22.3 µM (active)	5.6 µM (active)		3.97 µM (active)		14.1 µM (active)	15.8 µM (active)	inactive		
Sc1ccccc1Cl	inactive	inactive	inactive	inactive	inactive	inactive	inactive	inactive	inactive		
O=S1OC[C@@H]2[C@H](CO1)[C@]1(Cl)C(Cl)=C(Cl)[C@@]2(Cl)C1(Cl)Cl (some centres not stated)	inactive	inactive	48.6 µM (active)	inactive	inactive	inactive	inactive	inactive	inactive		
S=C=NCc1ccccc1	inactive	inactive	27.6 µM (active)		inactive	inactive	inactive	inactive	inactive		
CC1Sc2c(C(=O)O)c(=O)c3cc(F)c(N4CCNCC4)cc3n21 (configuration not stated)	inactive	inactive	inactive	inactive	inactive	inactive	inactive		inactive		
Brc1ccccc1	inactive	inactive	inactive	inactive	inactive	inactive	inactive	inactive	inactive		
C[C@]12CC[C@H]3[C@@H](CCC4=CC(=O)CC[C@@H]43)[C@@H]1CC[C@@H]2OC(=O)CCC1CCCCC1	inactive	inactive	inactive		inactive	inactive	inactive	inactive			
Cc1ccc2ccccc2c1	inactive	inactive	inactive	inactive	inactive	inactive	inactive	inactive	inactive		
C[C@@H]1CC[C@H]2[C@@H](C)C(=O)O[C@@H]3O[C@@]4(C)CC[C@@H]1[C@]32OO4	inactive	inactive	inactive		inactive	inactive	inactive	inactive	inactive	inactive	
CC(=O)NC1CCSC1=O (configuration not stated)	inactive	inactive	inactive	inactive	inactive	inactive	inactive		inactive	inactive	
O=NN1CCCCCC1	inactive	inactive	inactive	inactive	inactive	inactive	inactive		inactive		
O=[N+]([O-])C(Br)(CO)CO	inactive	inactive	inactive		inactive	inactive	48.6 µM (active)	61.1 µM (active)	inactive	inactive	
O=C1C(Cl)C(CCl)CN1c1cccc(C(F)(F)F)c1 (configuration not stated)	inactive	inactive	3.86 µM (active)		inactive	inactive	inactive	inactive	inactive		
COP(=S)(Oc1cc(Cl)c(Br)cc1Cl)c1ccccc1 (configuration not stated)	inactive	inactive	27.3 µM (active)		inactive	inactive	inactive	inactive	inactive		
C=CCOC(C)=O	inactive	inactive	26.9 µM (active)	inactive	inactive	inactive	inactive	inactive	inactive		
N#CCC#N	inactive	inactive	10.9 µM (active)	inactive	inactive	inactive	inactive	inactive	inactive		
COP(=S)(OC)Oc1cc(Cl)c(I)cc1Cl	inactive	inactive	54.5 µM (active)		inactive	inactive	inactive				
C[N+](C)(C)CCCl	inactive	inactive	inactive	inactive	inactive	inactive	inactive	inactive	inactive		
OC(c1ccc(Cl)cc1)(c1ccc(Cl)cc1)c1cccnc1	inactive	inactive	27.3 µM (active)	inactive	inactive	inactive	inactive	inactive	inactive		
CCOP(=S)(OCC)Oc1nc(Cl)c(Cl)cc1Cl	inactive	inactive	27.4 µM (active)	inactive	inactive	48.7 µM (active) and inactive	43.4 µM (active) and inactive	68.7 µM (active) and inactive			

SMILES	Potency [1]	Potency [2]	Potency [3]	Potency [4]	Potency [5]	Potency [6]	Potency [7]	Potency [8]	Potency [9]	outcome [10]	PLD induction [10]
C=CC(=O)NCNC(=O)C=C	inactive	inactive	inactive	inactive		inactive		inactive		inactive	
O=C(C(Cl)(Cl)Cl)C(Cl)(Cl)Cl	inactive	inactive	inactive	inactive	inactive	inactive	inactive		inactive		
O=C(CCl)c1ccc(Cl)cc1Cl	inactive	inactive	13.3 µM (active)	inactive	inactive	inactive	33.5 µM (active)	inactive	inactive	inactive	
COc1ccc(-c2ccccc2)cc1NNC(=O)OC(C)C	inactive	inactive	63.7 µM (active)		inactive	inactive	inactive		inactive		
Cc1cc(=O)[nH]o1	inactive	inactive	inactive	inactive	inactive	inactive	inactive	inactive	inactive		
CCOC(=O)COc1cc(-c2nn(C)c(OC(F)F)c2Cl)c(F)cc1Cl	inactive	inactive	inactive		inactive	inactive	inactive	inactive	inactive		
Cc1ccccc1C(=O)Nc1cccc(OC(C)C)c1	inactive	inactive	inactive	inactive	inactive	inactive	inactive	inactive	inactive		
COC(=O)C(C)N(C(=O)Cc1ccccc1)c1c(C)cccc1C (configuration not stated)	inactive	inactive		inactive	inactive	inactive	inactive	inactive	inactive		
CCOC(=O)C(Cl)C(C)=O (configuration not stated)	inactive	inactive		inactive	inactive	inactive	inactive	inactive			
CCCN(CCCl)c1c([N+](=O)[O-])cc(C(F)(F)F)cc1[N+](=O)[O-]	inactive	inactive		inactive	inactive	inactive	inactive	inactive			
COC(C)(C)CCC[C@H](C)C/C=C/C(C)=C/C(=O)OC(C)C	inactive	inactive	inactive			inactive	inactive	inactive	inactive		
CC(=O)[C@H]1CC[C@H]2[C@@H]3CC[C@H]4C[C@](C)(O)CC[C@]4(C)[C@H]3CC[C@]12C	inactive	inactive		inactive	inactive	inactive	inactive	inactive	inactive	inactive	
ClP(Cl)(Cl)(Cl)Cl	inactive	inactive		inactive	inactive	inactive	inactive				
CCCCNP(N)(N)=S	inactive	inactive		inactive	inactive	inactive	inactive	inactive			
CCOP(=S)(OCC)Oc1cc(Cl)c(Br)cc1Cl	inactive	inactive		inactive	inactive	inactive	inactive	inactive	inactive		
O=C(CBr)c1ccccc1	inactive	inactive		inactive	inactive	inactive	inactive				
CCCN(CC1CC1)c1c([N+](=O)[O-])cc(C(F)(F)F)cc1[N+](=O)[O-]	inactive	inactive		inactive	inactive	inactive	inactive	inactive			
Clc1cc(Cl)c(Cl)c(Cl)c1	inactive	inactive		inactive	inactive	inactive	inactive	inactive			
C=CCC1([C@H](C)CCC)C(=O)NC(=O)NC1=O	inactive	inactive		inactive	inactive	inactive	inactive		inactive	inactive	
COC(=O)C(Cl)C(=O)OC	inactive	inactive		inactive	inactive	inactive	inactive	inactive		inactive	
c1ccc(C2CC2)c(OCC2=NCCN2)c1	inactive	inactive		inactive	inactive	inactive	inactive	inactive	inactive	inactive	
Cc1c(F)c(F)c(COC(=O)C2C(/C=C(\Cl)C(F)(F)F)C2(C)C)c(F)c1F (configuration not stated)	inactive	inactive		inactive	inactive	inactive	inactive				
CC[C@H]1C[C@H]2[C@@H]3CCC4=CC(=O)CC[C@@H]4[C@H]3CC[C@]2(C)[C@H]1O	inactive	inactive		inactive	inactive	inactive	inactive		inactive		1.62% [at 7.66 µM] (inactive)
ClC=C(Cl)Cl	inactive	inactive		inactive	inactive	inactive	inactive	inactive	inactive	inactive	
OCCCBr	inactive	inactive		inactive	inactive	inactive	inactive	inactive	inactive	inactive	
O=C(OC1CCCCC1)c1ccccc1C(=O)OC1CCCCC1	inactive	inactive		inactive	inactive	inactive	inactive	inactive			
COc1cc(CC(C)N)cc2c1OCO2 (configuration not stated)	inactive	inactive		inactive	inactive	inactive	inactive	inactive		inactive	
